Assay [1] concerns HEK293T. The experiment in a line: qHTS assay to identify novel small-molecules to repurpose for Merkel cell carcinoma treatment (AID 1296009). Also: nearly all actives have a fitted effect of over 60% in size. Also: potency is read from the fitted curve at half-maximal effect. As to conditions: MCC and control cell lines, CellTiter-Glo viability, 72 h. The essentials:
(§1)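 Cells were incubated with compound for 72 hr at 37 degree celsius before CellTiter-Glo addition. Luminescence was normalized with no-cell wells as full cytotoxicity and DMSO as baseline.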
(In general: qHTS replaces the single test concentration by a dilution series.)

In assay [2] the test system is MCC-13. The description is as above. As to conditions: MCC and control cell lines, CellTiter-Glo viability, 72 h; series mostly up to 46 µM. The essentials: as §1
The subject of assay [3] is MCC-26. The assay is described as above. As to conditions: MCC and control cell lines, CellTiter-Glo viability, 72 h; series mostly up to 46 µM. The essentials:
as §1
Background: Cellular ATP, detected with luciferase, serves as a proxy for viable cell number.

Assay [4] deals with MKL-1. Described as above. The following applies: MCC and control cell lines, CellTiter-Glo viability, 72 h; series mostly up to 46 µM. The essentials: as §1
The subject of assay [5] is MKL-2. The assay is described as above. As to conditions: MCC and control cell lines, CellTiter-Glo viability, 72 h; series mostly up to 46 µM. Put shortly: as §1
Assay [6] relates to NIH3T3. Described as above. As to conditions: MCC and control cell lines, CellTiter-Glo viability, 72 h; series mostly up to 44.8 µM. The essentials: as §1
Assay [7] has as its system UISO. The assay is described as above. The following applies: MCC and control cell lines, CellTiter-Glo viability, 72 h; series mostly up to 46 µM. The essentials:
as §1

The test system of assay [8] is WaGa. Described as above. The following applies: MCC and control cell lines, CellTiter-Glo viability, 72 h; series mostly up to 46 µM. The essentials:
as §1

Assay [9] concerns C33A. Description: Primary qHTS to identify gynecologic anti-cancer compounds using libraries of approved drugs and bioactive compounds (AID 1345084). Also: nearly all actives have a fitted effect of over 55% in size. The following applies: Gynecologic cancer cell panel viability, ATPlite luminescence, 48 h; series mostly up to 57.5 µM. The essentials:
(§2)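 48 h compound exposure at 37 C, 5% CO2; five-point qHTS. ATPlite luminescence readout of cell ATP.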

Assay [10] deals with CAOV3. Described as above. The following applies: Gynecologic cancer cell panel viability, ATPlite luminescence, 48 h; series mostly up to 57.5 µM. The essentials: as §2
The mark [11] stands for this setting: at 44.8 µM (top of the series) unless noted.

Where “and” joins values, the source holds several entries; their conditions need not be identical. Identical values can stand only once. Records with an inconclusive call do not appear. A structure can be active in one record and inactive in another. Calls of active or inactive are those of the source. Calls follow the shape of the dose curve; as a rule, active = well fitted curve in the direction sought with a large enough effect; inconclusive = small, poorly fitted or top-dose-only effect, or another doubt; inactive = no such curve, though single readings can be large; an effect the other way counts as inactive or inconclusive.

For the molecule `COc1ccc(C2CNC(=O)C2)cc1OC1CCCC1` (stereo not given), the result in assay [1] (setting [11]) and in assay [6] was inactive. Besides, the Potency result in [2], in assay [3], in assay [4], in assay [5], in assay [7] and in assay [8] was “inactive” each time. Besides, in [9], the Potency result is “inactive”.

Take `CCOC(=O)C(C)(C)Oc1ccc(Cl)cc1`: the molecule was called inactive in assay [1] (setting [11]) and in assay [6]. Further, the Potency entry in assay [2], in assay [4], in assay [5], in assay [7], in assay [8] and in assay [9] was “inactive” each time.

Regarding `Cn1ccc2cc3c(cc21)CCN3C(=O)Nc1cccnc1`, the result in assay [1] (setting [11]) and in assay [6] was inactive. In addition, the Potency entry in [2], in [3], in [4], in assay [5], in assay [7] and in [8] was “inactive” in each case. The Potency result in assay [9] and in assay [10] was “inactive” throughout.

Take `CCC1(C)CC(=O)NC1=O` (stereo not given): the result in assay [1] (setting [11]) and in assay [6] was inactive. Moreover, the Potency entry in assay [2], in assay [4], in assay [5], in assay [7], in [8] and in [9] was “inactive” each time. In addition, in assay [10], the Potency result is “inactive”.

As to `Cc1ccc(C(=O)Nc2ccc(S(=O)(=O)O)c3cc(S(=O)(=O)O)cc(S(=O)(=O)O)c23)cc1NC(=O)c1cccc(NC(=O)Nc2cccc(C(=O)Nc3cc(C(=O)Nc4ccc(S(=O)(=O)O)c5cc(S(=O)(=O)O)cc(S(=O)(=O)O)c45)ccc3C)c2)c1`, the molecule was called inactive in assay [1] (setting [11]) and in assay [6]. Besides, the Potency result in assay [2], in assay [3], in [4], in assay [5], in assay [7] and in assay [8] was “inactive” each time. The Potency result in assay [9] is “inactive”.

With `C[C@](N)(Cc1ccc(O)c(O)c1)C(=O)O`, the outcome in assay [1] (setting [11]) was inactive. In addition, the Potency entry in assay [2], in [3], in assay [4], in assay [5], in [7] and in assay [8] was “inactive” throughout. The Potency entry in [9] and in [10] was “inactive” in each case.

As for `CC1(C)O[C@H]2CC(=O)OC[C@]23[C@H]2CC[C@@]4(C)[C@H](c5ccoc5)OC(=O)[C@H]5O[C@]54[C@]2(C)C(=O)C[C@@H]13`, the molecule was called inactive in [1] (at 17.4 µM (top of the series)), in assay [1] (at 44.8 µM (top of the series)) and in assay [6]. For the same molecule, the Potency result in assay [2], in assay [4], in assay [5], in assay [7], in assay [8] and in assay [9] was “inactive” in each case.

Regarding `CC(C)(C)C(=O)Oc1ccc(S(=O)(=O)Nc2ccccc2C(=O)NCC(=O)O)cc1`, the outcome in assay [1] (setting [11]) was inactive. Further, the Potency result in assay [2], in assay [4], in assay [5], in [7], in [8] and in assay [9] was “inactive” each time.

With `COc1ccc2c(c1)c(CC(=O)O)c(C)n2C(=O)c1ccc(Cl)cc1`, the molecule was classed as inactive in assay [1] (setting [11]). In addition, the Potency entry in assay [2], in assay [4], in assay [5], in assay [7], in assay [8] and in assay [9] was “inactive” in each case.

Turning to `NS(=O)(=O)c1cc2c(cc1Cl)NCNS2(=O)=O`, in assay [1] (setting [11]), the call was inactive. Besides, the Potency entry in [2], in assay [3], in assay [4], in assay [5], in assay [7] and in [8] was “inactive” each time. Besides, in [9], the Potency entry was “inactive”.

Take `CC(=O)OCC(CCn1cnc2cnc(N)nc21)COC(C)=O`: the outcome in assay [1] (setting [11]) and in assay [6] was inactive. Besides, the Potency result in [2], in [3], in assay [4], in [5], in assay [7] and in [8] was “inactive” each time. For the same molecule, the Potency entry in assay [9] is “inactive”.

With `COc1cc2nc(N3CCN(C(=O)C4COc5ccccc5O4)CC3)nc(N)c2cc1OC` (stereo not given), the Potency entry in assay [2], in [3], in assay [4], in assay [5], in [7] and in assay [8] was “inactive” throughout. The Potency result in [9] was “inactive”. In addition, the molecule was called inactive in assay [6].

As to `CCOC(=O)Nc1ccc(NCc2ccc(F)cc2)nc1N`, the Potency entry in assay [2], in assay [3], in assay [4], in assay [5] and in assay [7] was “inactive” throughout. Further, in [6], the molecule was called inactive. Moreover, the Potency in [8] was 21.1 µM (active) and inactive.

Take `C[C@H]1c2cccc(O)c2C(O)=C2C(=O)[C@]3(O)C(O)=C(C(N)=O)C(=O)[C@@H](N(C)C)[C@@H]3[C@@H](O)[C@@H]21`: the Potency entry in [2], in [3], in assay [4], in assay [5], in [8] and in assay [9] was “inactive” each time. Further, in [10], the Potency result is “inactive”. Besides, the call in assay [6] was inactive.

As for `COc1cc2c(c(OC)c1OC)-c1ccc(OC)c(=O)cc1[C@@H](NC(C)=O)CC2`, the Potency in assay [2] is 0.0118 µM (active). For the same molecule, the Potency result in [3], in assay [5], in assay [7], in [8] and in [10] was “inactive” throughout.

Consider `Nc1nnc(-c2cccc(Cl)c2Cl)c(N)n1`, for which the Potency result in [2], in [3], in assay [4], in assay [5], in assay [7] and in assay [8] was “inactive” throughout. The Potency entry in assay [9] and in assay [10] was “inactive” in each case. In addition, the molecule was called inactive in [6].

`Cc1cc(C(C)(C)C)c(O)c(C)c1CC1=NCCN1`: the Potency entry in assay [2], in [3], in [4], in [5], in [7] and in [8] was “inactive” throughout. Also, the Potency entry in assay [9] and in assay [10] was “inactive” in each case. Moreover, in assay [6], the result was inactive.

Regarding `Cc1cc(C(C)(C)C)cc(C)c1CC1=NCCN1`, the Potency result in assay [2], in assay [3], in assay [4], in [5], in assay [7] and in [8] was “inactive” in each case. Moreover, the Potency result in assay [9] and in [10] was “inactive” each time. In addition, the outcome in [6] was inactive.

In the case of `CS(=O)(=O)Nc1ccc([N+](=O)[O-])cc1Oc1ccccc1`, the Potency result in assay [2], in [3], in assay [4], in assay [7], in [8] and in [9] was “inactive” each time. Besides, in assay [5], the Potency entry is “inactive and 14.8 µM (active)”.

As to `CC(C)C(=O)Nc1ccc([N+](=O)[O-])c(C(F)(F)F)c1`, the Potency entry in assay [2], in assay [3], in assay [4], in [5], in [7] and in [9] was “inactive” throughout. In addition, in assay [6], the outcome was inactive.

`CN1CCN(CCCN2c3ccccc3Sc3ccc(Cl)cc32)CC1`: the Potency result in assay [2], in [3], in assay [7] and in assay [9] was “inactive” throughout. Moreover, the values for the Potency in assay [4] and in assay [5] were 16.6 µM (active) and 11.8 µM (active), respectively.

For the molecule `CN(C)C(=O)C(CCN1CCC(O)(c2ccc(Cl)cc2)CC1)(c1ccccc1)c1ccccc1`, the Potency result in assay [2] and in [4] was “inactive” each time. In assay [5], the Potency is 18.7 µM (active).

With `Cc1ccc(-c2cc(C(F)(F)F)nn2-c2ccc(S(N)(=O)=O)cc2)cc1`, the Potency result in assay [2], in assay [3], in [4], in assay [5], in assay [7] and in [8] was “inactive” in each case. Also, the Potency result in assay [9] was “inactive”.
